Values joined by “and” are separate entries in the source; they are usually repeats but may differ in a detail not shown here. Identical values can stand only once. For part of these data: Potency and affinity values are given separately.
Experiments:
Parameters in all cases: scale not given: direction of the effect not stated beside the values
[1] = target: Protein translocase subunit SecA (Escherichia coli (strain K12)) (UniProt P10408); assay: Assay to Identify E. coli SecA ATPase Inhibitors; assay type: functional; conditions: 30 µM
Protein translocase subunit SecA (Escherichia coli (strain K12)), sequence (P10408 whole entry): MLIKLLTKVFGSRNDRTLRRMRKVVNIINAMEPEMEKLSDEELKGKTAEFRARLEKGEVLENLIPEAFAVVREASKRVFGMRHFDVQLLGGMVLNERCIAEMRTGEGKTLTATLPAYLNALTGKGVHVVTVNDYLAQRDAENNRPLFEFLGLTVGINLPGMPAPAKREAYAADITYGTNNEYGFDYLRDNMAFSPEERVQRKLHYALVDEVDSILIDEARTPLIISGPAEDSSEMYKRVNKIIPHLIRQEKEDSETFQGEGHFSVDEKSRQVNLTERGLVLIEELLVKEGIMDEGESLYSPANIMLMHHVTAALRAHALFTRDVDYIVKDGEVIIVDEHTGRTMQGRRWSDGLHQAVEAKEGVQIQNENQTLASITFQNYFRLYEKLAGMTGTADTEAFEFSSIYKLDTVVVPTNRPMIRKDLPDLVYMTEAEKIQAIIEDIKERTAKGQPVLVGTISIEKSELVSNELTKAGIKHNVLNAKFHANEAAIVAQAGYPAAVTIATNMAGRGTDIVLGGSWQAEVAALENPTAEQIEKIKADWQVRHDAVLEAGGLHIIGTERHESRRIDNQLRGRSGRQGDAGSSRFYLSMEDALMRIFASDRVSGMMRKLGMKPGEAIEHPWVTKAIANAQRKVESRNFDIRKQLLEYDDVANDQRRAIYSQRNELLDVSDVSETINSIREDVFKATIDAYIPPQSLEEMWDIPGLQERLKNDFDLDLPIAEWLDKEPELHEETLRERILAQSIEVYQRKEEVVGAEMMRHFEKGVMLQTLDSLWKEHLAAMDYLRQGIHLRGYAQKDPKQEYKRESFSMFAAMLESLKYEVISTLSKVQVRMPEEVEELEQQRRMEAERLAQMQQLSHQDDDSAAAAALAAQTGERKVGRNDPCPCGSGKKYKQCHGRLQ

[2] = target: T1, Ubiquitin-activating enzyme e1, putative (Leishmania donovani (strain BPK282A1)) (UniProt E9BSI1); assay: Leishmania donovani Ubiquitin Activating Enzyme (LdE1); assay type: functional; conditions: 30 µM
T1 sequence (whole entry): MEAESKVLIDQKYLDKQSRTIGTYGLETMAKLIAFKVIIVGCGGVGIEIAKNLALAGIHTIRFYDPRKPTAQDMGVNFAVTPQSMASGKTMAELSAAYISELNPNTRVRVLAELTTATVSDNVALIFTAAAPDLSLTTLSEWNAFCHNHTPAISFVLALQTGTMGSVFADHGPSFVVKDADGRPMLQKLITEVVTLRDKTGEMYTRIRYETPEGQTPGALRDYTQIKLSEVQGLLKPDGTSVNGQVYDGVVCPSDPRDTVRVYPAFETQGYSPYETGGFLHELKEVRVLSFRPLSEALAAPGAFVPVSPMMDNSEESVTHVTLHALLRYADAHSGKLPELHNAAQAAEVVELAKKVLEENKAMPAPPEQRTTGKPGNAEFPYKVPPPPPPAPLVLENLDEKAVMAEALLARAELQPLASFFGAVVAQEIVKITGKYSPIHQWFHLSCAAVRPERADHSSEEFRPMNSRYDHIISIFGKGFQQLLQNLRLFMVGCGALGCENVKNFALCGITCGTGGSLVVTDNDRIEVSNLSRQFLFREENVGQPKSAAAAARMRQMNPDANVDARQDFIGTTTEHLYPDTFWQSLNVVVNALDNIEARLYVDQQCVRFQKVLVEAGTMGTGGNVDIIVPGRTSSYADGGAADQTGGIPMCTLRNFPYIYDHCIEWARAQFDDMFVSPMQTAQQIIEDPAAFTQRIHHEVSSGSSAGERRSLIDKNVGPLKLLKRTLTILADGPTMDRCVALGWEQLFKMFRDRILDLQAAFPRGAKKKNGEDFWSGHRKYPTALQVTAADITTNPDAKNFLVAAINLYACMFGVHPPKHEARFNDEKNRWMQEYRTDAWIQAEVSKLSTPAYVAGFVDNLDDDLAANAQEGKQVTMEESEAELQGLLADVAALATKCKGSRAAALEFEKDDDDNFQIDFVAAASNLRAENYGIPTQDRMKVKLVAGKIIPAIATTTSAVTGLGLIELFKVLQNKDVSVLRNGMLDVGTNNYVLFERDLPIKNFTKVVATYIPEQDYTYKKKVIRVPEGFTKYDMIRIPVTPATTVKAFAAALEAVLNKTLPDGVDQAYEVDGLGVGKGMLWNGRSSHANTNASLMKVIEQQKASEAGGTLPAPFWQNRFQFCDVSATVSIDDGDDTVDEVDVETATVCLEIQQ

[3] = target: AMP-activated protein kinase, AMPK (Homo sapiens) (UniProt P54646+O43741+P54619+Q9UGJ0+Q9Y478+Q13131+Q9UGI9); assay: AMP-dependent Kinase enzyme assay. An in vitro enzyme assay that detects ADP turnover that is directly proportional to AMPK activity. This uses naive AMPK that is activated during the assay with MK-8722; assay type: functional; conditions: 30 µM
[4] = target: Sialic acid-binding Ig-like lectin 9 (Homo sapiens) (UniProt Q9Y336); assay: Hs-Siglec9 ALPHAscreen SOP 20170721; conditions: 10 µM
Sialic acid-binding Ig-like lectin 9 (Homo sapiens), sequence (Q9Y336 whole entry): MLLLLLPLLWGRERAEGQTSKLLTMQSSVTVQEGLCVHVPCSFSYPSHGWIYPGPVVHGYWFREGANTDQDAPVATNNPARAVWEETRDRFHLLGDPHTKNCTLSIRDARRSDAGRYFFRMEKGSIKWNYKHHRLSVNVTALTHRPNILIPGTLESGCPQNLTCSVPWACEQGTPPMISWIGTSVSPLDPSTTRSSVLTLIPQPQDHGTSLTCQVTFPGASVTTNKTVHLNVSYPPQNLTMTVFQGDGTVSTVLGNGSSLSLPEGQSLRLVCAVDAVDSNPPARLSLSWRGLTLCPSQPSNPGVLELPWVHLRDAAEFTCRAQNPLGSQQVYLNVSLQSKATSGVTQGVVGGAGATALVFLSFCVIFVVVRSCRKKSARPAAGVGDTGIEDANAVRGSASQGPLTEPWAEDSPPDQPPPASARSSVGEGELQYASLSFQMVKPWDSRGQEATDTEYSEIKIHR

[5] = tested on: Trypanosoma cruzi; assay: Trypanosoma cruzi phosphomannomutase and mannose-1-phosphate guanylyltransferase assay; assay type: functional; conditions: 10 µM
[6] = target: T2, Arginase-2, mitochondrial (Homo sapiens) (UniProt P78540); assay: in vitro enzyme assay to detect the production of urea directly proportional to the activity of Arginase II; assay type: functional; conditions: 33.3 µM; note: in the data most compounds retested in dose-response had high values
T2 sequence (whole entry): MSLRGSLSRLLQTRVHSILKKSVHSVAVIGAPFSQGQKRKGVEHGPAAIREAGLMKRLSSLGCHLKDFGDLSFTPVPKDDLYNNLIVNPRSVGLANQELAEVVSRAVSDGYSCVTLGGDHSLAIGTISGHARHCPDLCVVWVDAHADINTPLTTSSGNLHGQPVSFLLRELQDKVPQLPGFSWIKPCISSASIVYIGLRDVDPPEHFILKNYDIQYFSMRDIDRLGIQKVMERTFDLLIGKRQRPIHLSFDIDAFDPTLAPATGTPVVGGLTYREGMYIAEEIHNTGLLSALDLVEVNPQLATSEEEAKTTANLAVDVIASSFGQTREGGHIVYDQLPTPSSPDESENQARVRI

[7] = target: T3, Proteasome subunit beta (Trypanosoma cruzi) (UniProt O96673); assay: Trypanosoma cruzi proteasome chymotrypsin-like activity (TcProtChymo) assay.; note: in the data most compounds retested in dose-response had high values; assay type: functional; conditions: 9.37 µM
T3 sequence (whole entry): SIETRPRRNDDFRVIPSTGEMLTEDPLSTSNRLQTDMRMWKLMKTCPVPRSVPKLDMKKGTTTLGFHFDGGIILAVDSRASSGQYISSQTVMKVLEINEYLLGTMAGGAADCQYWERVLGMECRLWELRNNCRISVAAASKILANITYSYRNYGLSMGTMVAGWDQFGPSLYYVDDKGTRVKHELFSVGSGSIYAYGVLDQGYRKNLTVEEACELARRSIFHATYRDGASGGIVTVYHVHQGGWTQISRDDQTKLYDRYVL

[8] = tested on: N/A; assay: Trypanosoma cruzi proteasome luciferase counter-screen; assay type: functional; conditions: 9.37 µM
[9] = species on record: Homo sapiens; assay: To identify inhibition of the IFN signalling (Jak-Stat) pathway via expression of an eGFP reporter gene under the control of an IFN-stimulated response element (ISRE) containing MxA promoter.; assay type: functional; conditions: 30 µM
[10] = target: T4, Tyrosyl-tRNA synthetase, putative (Trypanosoma cruzi (strain CL Brener)) (UniProt Q4DSP6); assay: Trypanosoma cruzi tyrosyl tRNA synthetase (TcYRS) _High Tyrosine SOP; assay type: functional; conditions: 30 µM; note: in the data most compounds retested in dose-response had high values
T4 sequence (whole entry): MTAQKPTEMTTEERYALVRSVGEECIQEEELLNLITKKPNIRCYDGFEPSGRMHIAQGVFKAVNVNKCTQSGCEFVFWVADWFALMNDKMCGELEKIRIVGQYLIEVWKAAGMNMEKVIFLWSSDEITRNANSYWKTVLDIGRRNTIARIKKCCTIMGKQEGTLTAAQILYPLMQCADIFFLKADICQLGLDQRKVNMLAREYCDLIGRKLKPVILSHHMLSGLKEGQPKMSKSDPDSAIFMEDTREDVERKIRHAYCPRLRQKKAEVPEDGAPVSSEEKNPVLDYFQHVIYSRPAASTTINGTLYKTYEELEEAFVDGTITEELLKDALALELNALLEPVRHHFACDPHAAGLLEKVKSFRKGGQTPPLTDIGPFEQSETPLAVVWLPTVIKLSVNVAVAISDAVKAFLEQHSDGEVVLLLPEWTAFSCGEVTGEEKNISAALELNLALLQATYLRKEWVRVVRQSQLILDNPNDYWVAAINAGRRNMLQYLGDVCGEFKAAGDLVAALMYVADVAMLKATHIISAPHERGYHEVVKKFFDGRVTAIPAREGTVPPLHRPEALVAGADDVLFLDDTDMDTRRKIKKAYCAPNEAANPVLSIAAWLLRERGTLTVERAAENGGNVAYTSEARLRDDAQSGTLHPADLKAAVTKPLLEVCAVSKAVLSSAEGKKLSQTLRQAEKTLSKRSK

[11] = target: T4, Tyrosyl-tRNA synthetase, putative (Trypanosoma cruzi (strain CL Brener)); assay: Trypanosoma cruzi tyrosyl tRNA synthetase (TcYRS) SOP; assay type: functional; conditions: 30 µM
[12] = target: Chromo domain-containing protein 1 (Saccharomyces cerevisiae (strain ATCC 204508 / S288c) (Baker's yeast)) (UniProt P32657); assay: ScCHD-1 Enzyme Inhibition Assay; assay type: functional; conditions: 30 µM; note: in the data most compounds retested in dose-response had high values
Chromo domain-containing protein 1 (Saccharomyces cerevisiae (strain ATCC 204508 / S288c) (Baker's yeast)), sequence (P32657 whole entry, the tested form may be a part): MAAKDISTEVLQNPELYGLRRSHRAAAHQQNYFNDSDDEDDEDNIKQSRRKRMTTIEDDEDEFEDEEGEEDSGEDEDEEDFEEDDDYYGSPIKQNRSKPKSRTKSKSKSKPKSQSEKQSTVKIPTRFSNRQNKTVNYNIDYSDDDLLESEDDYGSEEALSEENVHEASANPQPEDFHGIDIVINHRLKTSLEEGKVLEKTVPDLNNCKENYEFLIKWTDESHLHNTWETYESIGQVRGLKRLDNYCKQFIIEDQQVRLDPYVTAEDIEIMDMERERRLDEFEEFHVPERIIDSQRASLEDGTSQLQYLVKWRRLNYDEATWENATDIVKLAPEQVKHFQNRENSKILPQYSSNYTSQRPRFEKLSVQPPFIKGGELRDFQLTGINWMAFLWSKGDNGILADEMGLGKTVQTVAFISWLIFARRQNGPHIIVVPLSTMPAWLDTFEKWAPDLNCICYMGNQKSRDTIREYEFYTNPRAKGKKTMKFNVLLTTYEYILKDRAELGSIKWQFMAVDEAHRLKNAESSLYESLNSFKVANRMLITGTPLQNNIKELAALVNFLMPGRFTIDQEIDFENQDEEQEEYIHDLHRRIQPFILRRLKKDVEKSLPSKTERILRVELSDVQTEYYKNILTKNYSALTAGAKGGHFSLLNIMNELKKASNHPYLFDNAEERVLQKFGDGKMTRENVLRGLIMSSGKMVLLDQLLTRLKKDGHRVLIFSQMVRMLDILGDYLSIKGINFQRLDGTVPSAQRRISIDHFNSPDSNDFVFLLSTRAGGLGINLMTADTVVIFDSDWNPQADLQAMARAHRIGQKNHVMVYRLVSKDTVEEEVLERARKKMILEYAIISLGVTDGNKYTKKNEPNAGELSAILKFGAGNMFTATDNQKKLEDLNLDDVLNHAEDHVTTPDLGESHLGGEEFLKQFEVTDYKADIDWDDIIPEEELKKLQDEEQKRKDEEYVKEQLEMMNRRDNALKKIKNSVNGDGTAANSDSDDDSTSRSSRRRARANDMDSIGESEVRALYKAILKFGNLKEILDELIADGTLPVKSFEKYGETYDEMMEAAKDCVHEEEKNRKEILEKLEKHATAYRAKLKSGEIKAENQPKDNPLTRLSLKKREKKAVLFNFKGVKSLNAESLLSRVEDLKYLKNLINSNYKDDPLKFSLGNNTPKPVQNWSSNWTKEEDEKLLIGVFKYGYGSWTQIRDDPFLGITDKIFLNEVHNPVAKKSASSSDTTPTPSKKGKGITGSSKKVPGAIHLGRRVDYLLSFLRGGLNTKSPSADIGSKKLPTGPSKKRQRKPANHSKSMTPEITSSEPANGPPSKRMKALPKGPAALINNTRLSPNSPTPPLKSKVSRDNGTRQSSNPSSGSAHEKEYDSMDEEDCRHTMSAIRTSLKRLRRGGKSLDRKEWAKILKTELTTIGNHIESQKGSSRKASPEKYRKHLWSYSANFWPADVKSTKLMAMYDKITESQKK

| Compound | Percent Effect [1] [%] | Percent Effect [2] [%] | Percent Effect [3] [%] | Percent Effect [4] [%] | Percent Effect [5] [%] | Percent Effect [6] [%] | Percent Effect [7] | Percent Effect [8] | Percent Effect [9] [%] | Percent Effect [10] [%] | Percent Effect [11] [%] | Percent Effect [12] [%] |
| --- | --- | --- | --- | --- | --- | --- | --- | --- | --- | --- | --- | --- |
| Cc1nc(CN2CCOC(CNc3cccnn3)C2)oc1C (stereo not given) | -1.3 | 0 | -22.1 | -5.8 | 0.283 | 28.9 | 30.6% and 26.7% and 36.4% | 11.3% and 10.2% | 11.3 | 2.46 | -8.64 | -0.197 |
| COc1cccc(-c2nc(C)c(C(=O)N[C@@H](C)C(=O)O)s2)c1 | -0.174 | 12 | -0.167 | -2.7 | -2.36 | -12.5 | 77.2% and 81.5% and 84.7% | 56.5% and 53.9% | 5.55 | 9.52 | 12.8 | -7.59 |
| CC(C1CC1)N(C)C(=O)c1cnc(-c2ccc3c(c2)OCO3)s1 (stereo not given) | -5.81 | 0 | 11.9 | 0.585 | -3.33 | -1.82 | 68.6% and 72.1% and 62.6% | 34.7% and 35.5% | 12.2 | -2.15 | -2.5 | -10.2 |
| CCc1nc(COc2ccc(OCc3cnn(C)c3)cc2)no1 | -3.52 | 13.5 | -5.93 | 21.3 | 3.86 | 4.29 | 50.7% (2×) and 48.5% | 32% and 28.2% | 23.4 | 3.7 | 19.5 | -9.15 |
| Cc1cnn(C2CN(CC(=O)NCc3ccccn3)C2)c1 | 0.391 | 26.3 | -12.2 | -9.97 | 7.56 | -4.32 | 63.5% and 62% and 58.8% | 11.6% and 13.6% | -8.2 | 17.2 | 25.9 | -5.97 |
| CNC(=O)N1CC[C@@H]2CN(Cc3cccnc3)S(=O)(=O)[C@@H]2CC1 | -2.59 | 8.11 | 4.84 | -4.72 | 1.27 | 0.319 | 11.4% and 31.6% and 11.9% | 5.24% and 4.76% | -15.6 | 0 | 15.4 | 0.163 |
| Cc1ccc(-c2cc(C(=O)NC(C)C(=O)N3CCCCC3)on2)cc1 (stereo not given) | -6.75 | 13.2 | 6.88 | 1.96 | 4.19 | 5.92 | 34.9% and 32.7% and 30.8% | 29.4% | 10.4 | 2.13 | 10.4 | -6.32 |
| CCOc1ncccc1NC(=O)c1cc2c(s1)CCC2 | 1.48 | 9.72 | 8.31 | 7.26 | 2.82 | -6.18 | 22.1% and 36.7% and 23% | 13.8% and 15.3% | 9.51 | 4.21 | 10.3 | 63.8 |
| O=C(N[C@@H]1CN(Cc2ccsc2)[C@@H]2CCCO[C@@H]21)C1CC1 | -8.12 | 18.7 | -4.7 | 2.36 | -0.193 | -57.9 | 37.3% and 23.2% and 22.2% | 7.24% and 10.5% | -2.14 | 4.17 | 17.5 | -7.56 |
| NC(=O)c1nc(COc2ccc3c(c2)OCO3)no1 | 2.5 | 9.33 | 10 | 1.5 | -8.84 | -7.22 | 45% and 40.2% and 44% | 21.3% and 24% | 3.46 | 2.12 | 10.3 | -8.03 |

— ChEMBL document CHEMBL3988442, “University of Dundee, Small-Polar-MMV Screening Library” (2021)
